Test in all cases: NCI-60 one-dose screen, 48 h (100 = growth as untreated, 0 = no growth, -100 = all killed)
Experiment [1] concerns NCI-H23 lung. To be noted: 10 µM unless noted.
Experiment [2] relates to NCI-H322M lung. The note with it: 10 µM unless noted.
In experiment [3] the test system is HOP-62 NSCLC. The note with it: 10 µM unless noted.
Experiment [4] concerns NCI-H460 lung. To be noted: 10 µM unless noted.
In experiment [5] the test system is NCI-H522 lung. To be noted: 10 µM.
Experiment [6] has as its system A549/ATCC NSCLC. To be noted: 10 µM unless noted.
The subject of experiment [7] is 786-0 renal. The note with it: 10 µM unless noted.
For experiment [8], the system named is COLO 205 colon. To be noted: 10 µM unless noted.

Structures are written as SMILES. Compounds without any hit were thinned out: in the full panel of roughly 83,000, 20% have a hit.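 Activity criterion: percent growth below 10, measured after cells in 96-well plates were exposed to a single compound concentration for 48 hours.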 Unmarked numbers belong to inactive results. Activity calls are given as the source filed them.

`COc1cc(-c2ccc3cc(OC)c(OC)c(OC)c3c2)cc(OC)c1OC`: the growth in experiment [1] is 65.4%; in experiment [2] it was 78.7%; in experiment [3] it was 61.3%; in experiment [4], 60.3%; in experiment [5] it was 34%; in experiment [6], 50.8%. Besides, the figures for the growth in experiment [7] and in experiment [8] were 84% and 54.7%, respectively.

Turning to `COc1cc(C2CC(=O)Nc3c2ccc2ccccc32)cc(Br)c1OC` (configuration not stated), the growth is 28.5% in experiment [1]; 33.1% in experiment [2]; 24.9% in experiment [3]; 3.08% (active) in experiment [4]; -42.7% (active) in experiment [5]; 18.6% in experiment [6]. The growth in experiment [7] was 30.6%; in experiment [8], -57.5% (active).

Regarding `O=[N+]([O-])c1cc2c(cc1Br)-c1ccccc1C2`, the growth in experiment [1] was 84.7%; in experiment [2], 115%; in experiment [3], 81.4%; in experiment [4] it was 102%; in experiment [5], 77.6%; in experiment [6], 90.9%. Further, the results for the growth in experiment [7] and in experiment [8] were 88.4% and 84.6%, respectively.

As for `O=C1NC(=S)S/C1=C\c1cccc([N+](=O)[O-])c1`, the growth in experiment [1] is 89.6%; in experiment [2] it was 132%; in experiment [3] it was 114%; in experiment [4], 104%; in experiment [5] it was 107%; in experiment [6], 103%. The growth in experiment [7] is 91.5%; in experiment [8], 110%.

As for `Clc1cccc(Cl)c1Nc1ccc2nnc(-c3ccncc3)n2n1`, the growth is 95.8% in experiment [1]; 88.5% in experiment [2]; 103% in experiment [3]; 106% in experiment [4]; -74.4% (active) in experiment [5]; 104% in experiment [6]. The growth is 104% in experiment [7] and 110% in experiment [8].

Regarding `COc1ccc(-c2csc3c2-n2cccc2C3=O)cc1O`, the growth was 11.7% in experiment [1]; 17.5% in experiment [2]; 31.3% in experiment [3]; 1.57% (active) in experiment [4]; -22.5% (active) in experiment [5]; 11.9% in experiment [6]. The growth in experiment [7] is 1.66% (active); in experiment [8] it was 72.3%.

Consider `COc1ccc(C2OCC(C)(C)CO2)cc1OC`, for which the growth is 98.3% in experiment [1]; 151% in experiment [2]; 117% in experiment [3]; 108% in experiment [4]; 117% in experiment [5]; 100% in experiment [6]. Also, the figures for the growth in experiment [7] and in experiment [8] were 110% and 113%, respectively.

Turning to `CC1SC(c2cccc(Oc3ccccc3)c2)N(CCc2cccs2)C1=O` (configuration not stated), the growth was -14.2% (active) in experiment [1]; 4.21% (active) in experiment [2]; 6.21% (active) in experiment [3]; -64.2% (active) in experiment [4]; -50.8% (active) in experiment [5]; -9.36% (active) in experiment [6]. Moreover, the growth was -29.6% (active) in experiment [7] and -60.1% (active) in experiment [8].

For the compound `COC(=O)C1C2CC3c4[nH]c5cc(OC)ccc5c4CCN3CC2CC(OC2CCCCO2)C1OC` (configuration not stated), the growth is 98.9% in experiment [1]; 102% in experiment [2]; 108% in experiment [3]; 107% in experiment [4]; 93.6% in experiment [5]; 95.7% in experiment [6]. The growth was 101% in experiment [7] and 109% in experiment [8].

Regarding `Cc1ccc(C2SCC(=O)N2NC(=O)c2[nH]c3ccc(F)cc3c2-c2ccccc2)cc1` (configuration not stated), the growth in experiment [1] was 86.6%; in experiment [2] it was 111%; in experiment [3], 109%; in experiment [4], 92.2%; in experiment [5] it was 67.8%; in experiment [6], 74.1%. For the same compound, the figures for the growth in experiment [7] and in experiment [8] were 105% and 104%, respectively.

In the case of `CCCOC(=O)c1ccc2c(c1)[N+](=O)C(C(=O)c1ccccc1)=C(C(F)(F)F)[N+]2=O`, the growth was -75.6% (active) in experiment [1]; -91.7% (active) in experiment [2]; -96.5% (active) in experiment [3]; -69.9% (active) in experiment [4]; -92.6% (active) in experiment [5]; -88.1% (active) in experiment [6]. Further, the values for the growth in experiment [7] and in experiment [8] were -81.2% (active) and -92.3% (active), respectively.

As for `COc1ccccc1CNCCCCCCCCCCCCN1C(=O)c2ccc3c4c(ccc(c24)C1=O)C(=O)N(CCCCCCCCCCCCNCc1ccccc1OC)C3=O`, the growth in experiment [1] was -47.6% (active); in experiment [2] it was 111%; in experiment [3], 54.5%; in experiment [4], 35.5%; in experiment [5], 87%; in experiment [6], 75.4%. In addition, the growth is -73.7% (active) in experiment [7] and 109% in experiment [8].

On to `COc1cc(/C=C2\C(=O)N(c3c(Cl)cccc3Cl)c3ccccc32)cc(OC)c1O`, for which the growth in experiment [1] is 48.1%; in experiment [2] it was 48.2%; in experiment [3] it was 48.6%; in experiment [4] it was -4.41% (active); in experiment [5], 28%; in experiment [6], 16.9%. Besides, the growth in experiment [7] was 13.9%; in experiment [8], 74.8%.

For the compound `Fc1ccccc1Nc1ccc2nnc(-c3ccncc3)n2n1`, the growth in experiment [1] is 93.1%; in experiment [2] it was 104%; in experiment [3], 106%; in experiment [4], 103%; in experiment [5], -74.5% (active); in experiment [6] it was 103%. Further, the growth was 101% in experiment [7] and 106% in experiment [8].

Source of the values: PubChem BioAssay (NCI).
